Screening data as filed in PubChem.
Rows were chosen to be rich in hits. Some 19% of all compounds tested hit in one or more screens of this group.
DT40 TDP1 no CPT: qHTS for Inhibitors of human tyrosyl-DNA phosphodiesterase 1 (TDP1): qHTS in cells in absence of CPT; DT40 Tdp1-/- hTDP1 cells, no CPT, ATP luminescence, 48 h; Potency, µM (doses to about 46.2 µM), for the others: at the highest dose activity change, negative = growth inhibition, usual class: inhibitors; 15% of 420,000 active; AID 686978, 2013; further: potency means the concentration at half of the fitted maximal effect; nearly all actives have a fitted effect of over 55% in size
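Chicken DT40 Tdp1-/- cells stably complemented with human TDP1 were seeded at 400 cells/well with DMSO in place of 20 nM camptothecin. After compound pinning, cells grew at least 48 hr at 37 °C; viability read by CellTiter-Glo luminescence.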
HT1080-NT tox: kills 2HG-producing HT-1080-NT fibrosarcoma cells | HT-1080-NT fibrosarcoma viability, CellTiter-Glo ATP luminescence, 48 h | Potency, µM (top dose mostly 46.1 µM), inactives show at the top dose activity, negative = less viability, most hits filed as cytotoxic | 1.6% of 360,000 active;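 further: NT is the 2HG producing partner of a matched IDH1 knockdown line; potency means the concentration at half of the fitted maximal effect; 0% = DMSO-treated cells and -100% = media-only wells without cells; nearly all actives have a fitted effect of over 55% in size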
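Fibrosarcoma NT cells, 750 per well in 5% FBS RPMI, were exposed to compound for 48 hours. Viability: CellTiter-Glo luminescence.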
DT40 TDP1 CPT: DT40-hTDP1 cell growth loss with CPT; chicken DT40 Tdp1-/-;hTDP1 cells + 20 nM CPT, ATP luminescence, 48 h; Potency, µM (titrated, usually from 46.2 µM), for the others: at the highest dose activity change, negative = growth inhibition, usual class: inhibitors; 12% of 420,000 active; AID 686979; further: potency means the concentration at half of the fitted maximal effect; nearly all actives have a fitted effect of over 55% in size
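Chicken DT40 Tdp1-/- cells stably complemented with human TDP1 were seeded at 400 cells/well in medium containing 20 nM camptothecin, exposed to pin-transferred compounds, and grown at 37 °C for at least 48 hr. Viability was read as ATP luminescence.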
ELG1 DNA repair: blocks ELG1-dependent DNA repair in HEK293T cells; HEK293T ELG1-luciferase reporter, luminescence, 16 h; DNA damage induced by 5-fluorouridine; Potency, µM (doses to about 46.1 µM), for inactives: at the highest dose activity change, negative = inhibition, most hits filed as inhibitors; 2.3% of 330,000 active; further: potency means the concentration at half of the fitted maximal effect; nearly all actives have a fitted effect of over 55% in size
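Step one: seed 2,000 cells per well. Step two: pin-transfer compound or DMSO alongside 5-fluorouridine. Step three: incubate 16 hr, 37 °C, 5% CO2. Step four: add ONE-Glo, wait 30 min, read luminescence.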
HT1080 IDH1KD tx: HT-1080 IDH1 knockdown cell toxicity (counter line); HT-1080 IDH1 knockdown viability, ATP luminescence, 48 h; Potency, µM (titrated, usually from 46.1 µM), inactives show at the highest dose activity, negative = toxicity, usual class: cytotoxic; 2% of 360,000 active; AID 686971;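 further: potency means the concentration at half of the fitted maximal effect; 0% = DMSO wells and -100% = cell-free medium wells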
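Knockdown cells (IDH1KD HT-1080) received compounds 2 h after plating at 750 cells/well and were kept 48 h at 37 °C in 5% FBS RPMI. A CellTiter-Glo luminescence read gave % activity for curve fitting.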
IL-1B inflam inh: inhibitors of inflammasome signaling (IL-1 beta secretion); THP-1 LPS/ATP IL-1B secretion, AlphaLISA, 16 h; stronger effect = lower value; activity change, % at 57.5 µM; 4.7% of 360,000 active; in the data active means activity change below about -50%; inconclusive means mostly about -30% to -49%
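THP-1 cells pretreated 1 hr with compounds (up to 57.5 uM final), then stimulated with LPS (250 ng/mL final) plus ATP (1.25 mM final); secreted IL-1B measured by AlphaLISA after 16 hr, decreased signal indicating inhibition.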
An asterisk follows results filed as active; u = inconclusive; x = not tested or not shown; [ ] = another dose, or the depositor's remark. Unless noted, the call rests on the fitted dose curve; in most records, active means well fitted curve in the direction sought with a large enough effect; inconclusive means small, poorly fitted or top-dose-only effect, or another doubt; inactive means no such curve, though single readings can be large; an effect the other way counts as inactive or inconclusive. Unless noted, on the % scale 0 is the no-effect control and ±100 the full control effect.

SMILES	DT40 TDP1 no CPT	HT1080-NT tox	DT40 TDP1 CPT	ELG1 DNA repair	HT1080 IDH1KD tx	IL-1B inflam inh
COC(=O)c1cc(=O)n(Cc2ccc3c(c2)OCO3)c(=Nc2ccc(F)c(Cl)c2)s1	6.5µM*	14%	8.2µM*	-6%	-1%	-6
COc1ccccc1NC(=O)c1cc(N)cc(C(=O)Nc2ccccc2OC)c1	u	-5%	23µM*	x	1%	-20
Cc1ccc(CNC(=O)CCS(=O)(=O)c2ccc3c(c2)CC(C)N3C(=O)C2CC2)cc1 (stereo unspecified)	5.8µM*	-13%	7.3µM*	-4%	-24%	20
COc1ccc(-c2cc(C(F)(F)F)nc(NCc3ccco3)n2)cc1OC	-27%	0%	5%	u	-9%	39
COc1ccc(-c2nnc(SCC(=O)Nc3ncc(C)s3)n2-c2ccccc2)cc1OC	23µM*	u	21µM*	21µM*	u	8
O=S(=O)(c1ccc(-c2cc(C(F)(F)F)on2)s1)N1CCN(c2cccc(Cl)c2)CC1	-4%	x	-4%	x	x	x
Cc1ccc2c(c1)Sc1c(ccc3ccccc13)N2	u	-3%	u	u	-21%	14
COc1ccc(S(=O)(=O)N2CCC[C@H]2C(=O)N2CCC[C@H]2C(=O)NCc2ccncc2)cc1C	-34%	1%	-35%	x	4%	-57*
Cc1ccc(C(=O)N2c3ccc(F)cc3CCC2C)o1 (stereo unspecified)	u	0%	u	u	-2%	11
Oc1c(Br)cc(Br)cc1C=Nc1cccc2ncccc12	u	-1%	u	x	-25%	113
O=C(Oc1ccc(OC(=O)N2CCCCC2)cc1)c1ccccc1	0.046µM*	-20%	u	u	-4%[9.24 µM]	-4
COCCNC(=O)c1ccc(C)c(NC(=O)C2=C(C)OCCS2)c1	-3%	u	10%	14%	18%	6
COc1ccc(N2CCN(c3ncnc4scc(-c5ccc(C)cc5)c34)CC2)cc1	u	-6%	u	u	2%	40
Cc1c(C(=O)N2CCCCC2)oc2ccc(Br)cc12	u	7%	-24%	u	0%	-17
CCCCNC(=O)c1ccccc1C(=O)NCCCC	29µM*	u	29µM*	3%	-12%	31
COc1ccc(NC(=S)N(CCCN2CCOCC2)Cc2ccccn2)cc1	-2%	0%	5%	26%	6%	16
CCOc1ccc(C2=Nc3ccccc3C(c3ccc(N4CCOCC4)cc3)=NN2)cc1	13µM*	-14%	23µM*	u	u	-12
Cc1ccc2[nH]c(CSc3nnc(COc4ccccc4C)n3C)cc(=O)c2c1	15µM*	x	18µM*	x	x	x
O=C(NCCCN1CCOCC1)c1ccc(Sc2ccc(Br)cc2)c([N+](=O)[O-])c1	10µM*	-1%	6.5µM*	-1%	10%	16
COc1ccc(Cl)c2sc(N(CCN(C)C)C(=O)CCS(=O)(=O)c3ccc(C)cc3)nc12	u	u	u	6%	-19%	-15
COc1ccc(S(=O)(=O)N2CCC(C(=O)NCC(=O)Nc3c(C)cccc3C)CC2)cc1OC	u	-7%	-12%	x	-13%	-16
CCC(C)Sc1c(C(C)C)cnc2c1c(=O)n(C)c(=O)n2C (stereo unspecified)	13µM*	x	23µM*	x	x	x
Cn1c(N)c(C(=O)COC(=O)/C=C/c2ccc(Cl)cc2Cl)c(=O)n(C)c1=O	16µM*	2%	u	u	-1%	-13
CN[C@H](C)C(=O)NC[C@H]1O[C@@H](n2cnc3c(N)ncnc32)[C@H](O)[C@@H]1O	-15%	-3%	0%	25%	-2%	24
CC(C)CCNC(=O)c1nn(C)c2c1CSc1ccccc1-2	18µM*	x	u	x	x	x
SMILES	DT40 TDP1 no CPT	HT1080-NT tox	DT40 TDP1 CPT	ELG1 DNA repair	HT1080 IDH1KD tx	IL-1B inflam inh
Cc1c(Cl)cccc1NC(=O)c1oc2ccc(S(=O)(=O)N3CCCCCC3)cc2c1C	8.2µM*	x	u	x	x	x
CC1CN(S(=O)(=O)c2cccc(C(=O)N=c3sccn3C)c2)CC(C)O1 (stereo unspecified)	u	-12%	18µM*	-8%	-3%	-2
COc1ccccc1Cn1c(CNS(=O)(=O)c2cccc([N+](=O)[O-])c2)nc2cccnc21	16µM*	x	21µM*	x	x	x
COC(=O)c1ccc(N2CCN(C)CC2)c(NC(=O)COc2ccc(OC)cc2)c1	-25%	-5%	21µM*	u	-5%	-23
CN(CCCn1ccc(NC(=O)OCc2ccccc2)nc1=O)Cc1ccco1	-5%	-5%	1%	x	-7%	-14
COc1ccc(C(=O)NCCS(=O)(=O)N2CCN(Cc3ccccc3)CC2)cc1	29µM*	-2%	-20%	-17%	-6%	-6
Cc1c(C)n(C)c2ccc(C(=O)NCCCN3CCCC3)cc12	-14%	-5%	-13%	u	0%	-15
COc1ccccc1CN1CC(=O)N2CSC[C@H]2C1=O	-6%	-3%	-3%	4%	0%	7
CN(C(=O)c1c(O)c2ccccc2n(C)c1=O)c1ccccc1	-20%	x	14%	x	x	x
Cn1c(N)c(C(=O)COC(=O)C2(c3ccc(Cl)cc3)CCCC2)c(=O)n(C)c1=O	12µM*	u	15µM*	u	-25%	19
NC(=O)CC(NC(=O)Cc1cccc2ccccc12)c1ccc(N2CCN(c3ccccn3)CC2)c([N+](=O)[O-])c1 (stereo unspecified)	-27%	0%	u	24%	-7%	15
CC(C)N(Cc1nccn1C)C(=O)c1cc(COc2cccc(C(F)(F)F)c2)on1	13µM*	0%	16µM*	-5%	-18%	0
Cc1cccc(NC(=O)COc2coc(CN3CCN(c4ccccc4)CC3)cc2=O)c1C	u	-11%	u	-15%	-4%	-4
CC(CC(=O)Nc1ncc([N+](=O)[O-])s1)c1ccccc1 (stereo unspecified)	u	u	u	-29%	u	-63*
